Results on 16 sequences are retold here after PMC10812921, “Transcriptional Coactivator BOB1 (OBF1, OCA-B) Modulates the Specificity of DNA Recognition by the POU-Domain Factors OCT1 and OCT2 in a Monomeric Configuration”.

One assay addresses POU1 (OCT1 POU domain) (human, UniProt P14859 260-458). In words: EMSA-SELEX-seq; no BOB1; 20 mM Tris-HCl pH 7.6, 140 mM NaCl, 10% glycerol, 0.5 mM EDTA, 0.05% Triton X-100, 0.1 mg/mL BSA, 0.1 mg/mL poly(dI-dC), 5 mM DTT, room temperature, 20 min; high values mean tight binding. The settings on record: protein: recombinant; dsDNA, one strand shown. The essentials: (§1)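 Binding preference is reported as the percentage of sequenced 8-mers that match a motif pattern. Tagged POU-domain proteins were made in E. coli BL21, purified under denaturing conditions and renatured. A 30 ng portion was combined with 300 ng of a PCR-amplified double-stranded random 35-nt library, with or without 28 ng coactivator protein, in 20 μL Tris–HCl pH 7.6 binding buffer for 20 min at RT. Complex bands were excised from native 6% PAGE, eluted and PCR-amplified over four rounds before Illumina sequencing.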
On the technique in general: A gel shift assay detects complexes by their altered migration in electrophoresis.

Another assay deals with T1, POU2 (OCT2 POU domain) (human, UniProt P09086 175-386).
T1 sequence: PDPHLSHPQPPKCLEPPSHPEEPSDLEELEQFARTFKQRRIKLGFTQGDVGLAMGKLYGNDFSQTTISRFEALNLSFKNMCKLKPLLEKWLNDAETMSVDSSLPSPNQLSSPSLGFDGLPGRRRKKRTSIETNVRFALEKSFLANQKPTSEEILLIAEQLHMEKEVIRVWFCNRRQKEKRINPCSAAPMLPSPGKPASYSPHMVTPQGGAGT
The description is as above. As to conditions: protein: recombinant; dsDNA, one strand shown. The essentials: as §1

The target of assay [1] is POU1 (OCT1 POU domain);BOB1 (OBF1, OCA-B) (human;human, UniProt P14859;Q16633 260-458;1-256, |). Description: EMSA-SELEX-seq; with BOB1 (ternary complex band); 20 mM Tris-HCl pH 7.6, 140 mM NaCl, 10% glycerol, 0.5 mM EDTA, 0.05% Triton X-100, 0.1 mg/mL BSA, 0.1 mg/mL poly(dI-dC), 5 mM DTT, room temperature, 20 min; high values mean tight binding. As to conditions: protein: recombinant;recombinant; copies: 1;1; dsDNA, one strand shown. Summed up: as §1

In assay [2] the target is T2, POU2 (OCT2 POU domain);BOB1 (OBF1, OCA-B) (human;human, UniProt P09086;Q16633 175-386;1-256, |).
T2 sequence 1: T1 sequence
T2 sequence 2: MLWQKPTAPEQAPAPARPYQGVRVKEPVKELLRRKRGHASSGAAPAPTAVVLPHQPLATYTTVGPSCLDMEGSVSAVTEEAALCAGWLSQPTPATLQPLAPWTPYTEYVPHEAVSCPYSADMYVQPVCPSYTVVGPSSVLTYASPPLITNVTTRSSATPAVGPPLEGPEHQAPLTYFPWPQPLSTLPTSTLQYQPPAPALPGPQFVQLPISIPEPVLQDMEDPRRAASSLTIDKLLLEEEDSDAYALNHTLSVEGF
Described as above. As to conditions: protein: recombinant;recombinant; copies: 1;1; dsDNA, one strand shown. Summed up: as §1

Sequence of POU1 (OCT1 POU domain) (P14859 260-458): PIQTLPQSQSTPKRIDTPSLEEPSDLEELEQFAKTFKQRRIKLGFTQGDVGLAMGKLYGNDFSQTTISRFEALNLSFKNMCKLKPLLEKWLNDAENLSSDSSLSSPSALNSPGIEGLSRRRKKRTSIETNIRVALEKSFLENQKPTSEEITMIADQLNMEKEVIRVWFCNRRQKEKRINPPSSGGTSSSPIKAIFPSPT

AATCCAAC: the binding signal with POU1 (OCT1 POU domain) was 0.0259 % of ANNNNAAN 8-mers; with POU2 (OCT2 POU domain), 0.0288 % of ANNNNAAN 8-mers; in assay [1] it was 0.016 % of ANNNNAAN 8-mers; in assay [2], 0.0223 % of ANNNNAAN 8-mers.
In the same order, the values of ACAAAAAA are 0.0656 % of ANNNNAAN 8-mers, 0.0621 % of ANNNNAAN 8-mers, 0.0808 % of ANNNNAAN 8-mers and 0.0528 % of ANNNNAAN 8-mers.
In the same order, the values of ATCTGAAG are 0.0297 % of ANNNNAAN 8-mers, 0.0409 % of ANNNNAAN 8-mers, 0.0359 % of ANNNNAAN 8-mers and 0.0413 % of ANNNNAAN 8-mers.
In the same order, the values of AACTAAAA are 0.0431 % of ANNNNAAN 8-mers, 0.0478 % of ANNNNAAN 8-mers, 0.0386 % of ANNNNAAN 8-mers and 0.0305 % of ANNNNAAN 8-mers.
AAAGCAAA: the binding signal in the assay with POU1 (OCT1 POU domain) is 0.106 % of ANNNNAAN 8-mers; with POU2 (OCT2 POU domain), 0.0754 % of ANNNNAAN 8-mers; in assay [1], 0.179 % of ANNNNAAN 8-mers; in assay [2], 0.0908 % of ANNNNAAN 8-mers.
In the same order, the values of ATCATAAG are 0.0496 % of ANNNNAAN 8-mers, 0.0581 % of ANNNNAAN 8-mers, 0.0379 % of ANNNNAAN 8-mers and 0.0421 % of ANNNNAAN 8-mers.
In the same order, the values of ATTCCAAA are 0.0481 % of ANNNNAAN 8-mers, 0.0564 % of ANNNNAAN 8-mers, 0.041 % of ANNNNAAN 8-mers and 0.0578 % of ANNNNAAN 8-mers.
In the same order, the values of ACGCAAAT are 0.564 % of ANNNNAAN 8-mers, 0.409 % of ANNNNAAN 8-mers, 1.27 % of ANNNNAAN 8-mers and 1.38 % of ANNNNAAN 8-mers.
On to ATCAAAAC, for which the binding signal was 0.0465 % of ANNNNAAN 8-mers with POU1 (OCT1 POU domain), 0.0443 % of ANNNNAAN 8-mers in the assay with POU2 (OCT2 POU domain), 0.0539 % of ANNNNAAN 8-mers in assay [1] and 0.0347 % of ANNNNAAN 8-mers in assay [2].
Regarding ATGCTAAA, the binding signal with POU1 (OCT1 POU domain) is 0.273 % of ANNNNAAN 8-mers; with POU2 (OCT2 POU domain) it was 0.293 % of ANNNNAAN 8-mers; in assay [1], 0.0691 % of ANNNNAAN 8-mers; in assay [2] it was 0.0817 % of ANNNNAAN 8-mers.
In the same order, the values of AGGCGAAG are 0.024 % of ANNNNAAN 8-mers, 0.0305 % of ANNNNAAN 8-mers, 0.0242 % of ANNNNAAN 8-mers and 0.0297 % of ANNNNAAN 8-mers.
As to ATAAAAAG, the binding signal in the assay with POU1 (OCT1 POU domain) was 0.0915 % of ANNNNAAN 8-mers; in the assay with POU2 (OCT2 POU domain) it was 0.114 % of ANNNNAAN 8-mers; in assay [1] it was 0.0925 % of ANNNNAAN 8-mers; in assay [2], 0.0735 % of ANNNNAAN 8-mers.
As for AGACCAAA, the binding signal with POU1 (OCT1 POU domain) was 0.0179 % of ANNNNAAN 8-mers; with POU2 (OCT2 POU domain), 0.0213 % of ANNNNAAN 8-mers; in assay [1], 0.0246 % of ANNNNAAN 8-mers; in assay [2] it was 0.0239 % of ANNNNAAN 8-mers.
In the same order, the values of ACAAGAAG are 0.0347 % of ANNNNAAN 8-mers, 0.0316 % of ANNNNAAN 8-mers, 0.0273 % of ANNNNAAN 8-mers and 0.0322 % of ANNNNAAN 8-mers.
In the same order, the values of ACCCCAAT are 0.0145 % of ANNNNAAN 8-mers, 0.0167 % of ANNNNAAN 8-mers, 0.0172 % of ANNNNAAN 8-mers and 0.019 % of ANNNNAAN 8-mers.
For the sequence AGCCCAAG, the binding signal with POU1 (OCT1 POU domain) is 0.0111 % of ANNNNAAN 8-mers; in assay [1] it was 0.0129 % of ANNNNAAN 8-mers; in assay [2], 0.0124 % of ANNNNAAN 8-mers.
